The campaign covered roughly 69,000 compounds. About 8,600 (12%) showed an effect of 50% or more. This excerpt belongs to a sample that is enriched for strong results.
What follows are compounds tested on Plasmodium berghei (assay: Screen against P. berghei liver stage (PbLuc), transformed with Luciferase, at 10uM). Details: tested at 10 uM.
Type: functional, HepG2

Point of comparison: O=C1[C@H]2CN(S(=O)(=O)C3CC3)C[C@H]2CN1Cc1cccnc1, INHIBITION 15.4%. Against it:
- CCOC(=O)[C@H]1CNC[C@@H]1C(F)(F)F — higher, 35.6%
- Cc1nnc([C@@H]2CC[C@@H]3[C@@H](CCN3S(=O)(=O)c3cccnc3)O2)o1 — lower, 14.2%
- Cc1ccc(C(=O)NS(=O)(=O)c2ccccc2F)c(=O)[nH]1 — higher, 33.8%
- CN(C)C(=O)Cn1cc(C(=O)NCCc2ccc(Cl)cc2Cl)nn1 — lower, -27.8%
- CCc1nccn1C1CCCN(C(=O)c2ccoc2C)C1 (configuration not stated) — higher, 21.6%
- CC(=Cc1ccccc1)CNCc1cccc(C(N)=O)c1 — lower, 4.3%
- O=C(O)c1ccccc1-n1cc(CN2CCC(c3cc[nH]n3)C2)cn1 (configuration not stated) — higher, 22.17%
- Cc1csc2cc(C(=O)NC3CCCC3)cnc12 — lower, -76.5%
- CCN1CCc2c(sc3c2C(=O)NC(C=Cc2ccccc2)N3)C1 (configuration not stated) — lower, 15.1%
- CCc1nc(C)sc1CN(Cc1ccncc1)C1CCN(C)CC1 — higher, 18.8%
- Cc1nc(-c2ccc(CNS(=O)(=O)N(C)C)cc2)ccc1C(N)=O — lower, -4.87%
- CN(C)C(=O)Cc1nc(CN2CCCC2Cn2cncn2)cs1 (configuration not stated) — higher, 60.8%
- CC(=O)Nc1nc(CN2CCCC2Cn2cncn2)cs1 (configuration not stated) — higher, 61.3%
- CN(C)C(=O)Cc1nc(CN2CCCCC2Cn2cncn2)cs1 (configuration not stated) — higher, 19.1%
- CC(=O)Nc1nc(CN2CCCC2Cn2cccn2)cs1 (configuration not stated) — lower, 13.7%
- CN(C)C(=O)Cc1nc(CN2CCCC2Cn2cccn2)cs1 (configuration not stated) — higher, 47.9%
- CC(=O)Nc1nc(CN2CCCCC2Cn2cncn2)cs1 (configuration not stated) — lower, 0.411%
- Cc1cccc(CN2CCC3(CCCN(C(=O)c4ccoc4)C3)C2=O)n1 (configuration not stated) — lower, -3.52%
- CCn1nc(Br)nc1Sc1ccccc1NC(C)=O — lower, 12.4%
- Cc1ccc(CN2C[C@H](OCCN(C)C)[C@H]3OCCC[C@H]32)o1 — lower, -102%
- CC(=O)N1CCC[C@@H](NCc2cccc(F)c2)[C@@H]1c1ccc(C)s1 — lower, -32.2%
- O=C(Nc1cccc(N2CCOCC2)c1)N[C@H](CO)c1ccccc1 — higher, 51.8%
- O=C(Nc1cccc(N2CCCC2)c1)N[C@H](CCO)c1ccccc1 — higher, 19.8%
- CCC(=O)N1CCN(C(=O)Nc2cccc(N3CCOCC3)c2)CC1 — higher, 23.2%
- CCn1ncc(S(=O)(=O)NC2(CN3CCOCC3)CCCCC2)c1C — higher, 32.8%
- CCOC(=O)N1CCC(NC(=O)Nc2cccnc2OCC)CC1 — lower, -35.7%
- Fc1cnc(N2CC[C@@H](N3CCOCC3)[C@@H]2Cc2cccnc2)nc1 — higher, 43.8%
- COc1ccccc1OCCn1c(C)c(C)oc1=O — higher, 48.2%
- Cc1ccc(C)c(S(=O)(=O)CCN2CCCC2Cn2cccn2)c1 (configuration not stated) — lower, 4.93%
- OC[C@@H]1CCCN1Cc1cn(C2CCN(C3CCCC3)CC2)nn1 — higher, 54.4%
- Cc1cc(N2CCC(n3cc(CN4CCNCC4)nn3)CC2)ccn1 — higher, 49.9%
- Cc1cc(N2CCC(n3cc(CCCO)nn3)CC2)ccn1 — higher, 41%
- CC(C)Nc1cc(N2CCC(n3cc(CCO)nn3)CC2)ncn1 — higher, 19.3%
- CC(C)(C)c1cnc(CN2CCC[C@H]2CO)o1 — higher, 34.1%
- Cc1cc(N2CCC(n3cc(CN4CCC[C@@H]4CO)nn3)CC2)ccn1 — higher, 68.9%
- COc1ccc(C[C@H]2CNCC[C@@H]2OCC2CC2)cc1 — lower, -51.6%
- CN(C(=O)Cc1ccc2c(c1)OCCO2)C1CCCC1 — lower, -138%
- Cc1cncc(C2CCN(Cc3cccn3C)CC2)n1 — higher, 41.2%
- CCn1cc(NC(=O)C2CCC(=O)N2Cc2ccc(C)o2)cn1 (configuration not stated) — higher, 16.1%
- CN1CCC(N(C)C[C@H]2CC[C@@H](Cc3ccc4c(cnn4C)c3)O2)CC1 — lower, 14.9%
- CCN(C)C[C@H]1CC[C@@H](Cc2ccc3c(cnn3C)c2)O1 — higher, 58.2%
- CN(C)C[C@H]1CC[C@@H](Cc2ccc3c(cnn3C)c2)O1 — higher, 32.4%
- CCOc1nn(CC)cc1-c1nnc(SCC)n1C — lower, 15%
- Cc1nn(C)c(C)c1C(C)NCc1ccsc1 (configuration not stated) — lower, -14.5%
- Cc1cc(C)cc(CNC(C)c2c(C)nn(C)c2C)c1 (configuration not stated) — higher, 58%
- Cc1nn(C)c(C)c1C(C)NCc1ccc(OC(C)C)cc1 (configuration not stated) — lower, -37.7%
- CN1CC(=O)N(c2cccc(F)c2)CC12CCN(CC1CCOCC1)C2 (configuration not stated) — lower, -4.23%
- CN(C)c1ncc(-c2cc(C(=O)NC(C)(C)CO)n(CC3CC3)c2)cn1 — lower, -21.1%
- COc1cc(OC)cc(C(=O)NCC(c2cccn2C)N2CCCC2)c1 (configuration not stated) — higher, 28.4%
- COc1cccc(C(=O)NCC(c2cccn2C)N2CCCC2)c1OC (configuration not stated) — higher, 75.6%
- COc1cccc(OC)c1C(=O)NCC(c1cccn1C)N1CCCC1 (configuration not stated) — higher, 30%
- COc1ccc(C(=O)NCC(c2cccn2C)N2CCCC2)c(OC)c1 (configuration not stated) — lower, -11.1%
- COc1ccc(C(=O)NCC(c2cccn2C)N2CCN(C)CC2)cc1 (configuration not stated) — lower, 6.83%
- COc1ccc(C(=O)NCC(c2cccn2C)N2CCCC2)cc1OC (configuration not stated) — higher, 52.4%
- CN(C)C(=O)c1cccnc1SCc1ccccc1C#N — lower, 1.61%
- CCc1nc(C2CCCN(C(=O)c3ccc(O)nc3)C2)no1 (configuration not stated) — higher, 43.2%
- CN1CC(=O)N(c2ccccc2)CC12CCN(C(=O)c1cnccn1)C2 (configuration not stated) — higher, 29.3%
- c1ccc(-c2nnc(CN3CCOC(Cn4cccn4)C3)o2)cc1 (configuration not stated) — lower, 0.914%
- Cc1cnn(CCC(=O)N2CCCC(c3noc(C)n3)C2)c1 (configuration not stated) — lower, -4.16%
- O=C1[C@H]2CN(C3CCOCC3)C[C@H]2CN1Cc1cccnc1 — higher, 92%
- Cc1ccc2c(n1)N(Cc1cccnc1)CCN(C(=O)C1CC1)C2 — higher, 31.1%
- Cc1ccc2c(n1)N(Cc1cccnc1)CCN(C1CCOCC1)C2 — higher, 64.9%
- Cc1ccc2c(n1)N(CCn1cccn1)CCN(C1CCOCC1)C2 — lower, -77.4%
- O=C1[C@H]2CN(C3CCOCC3)C[C@H]2CN1Cc1ccncc1 — lower, -2.46%
- CCOC(=O)CNC(=O)NCc1cccn1Cc1cccc(C)c1 — higher, 45.8%
- CC(=O)N1[C@H](CN(C)C)C[C@@H]2CN(C(=O)c3occc3C)CC[C@@H]21 — lower, 12.4%

Reference: ChEMBL document CHEMBL4513216, “Probing the Open Global Health Chemical Diversity Library for Multistage-Active Starting Points for Next-Generation Antimalarials” (ACS Infect Dis, 2020)
